BAZ2B inh = qHTS Assay for Inhibitors of BAZ2B; AlphaScreen BAZ2B-H3K14Ac peptide displacement; Potency, µM (highest dose often 114 µM), most hits filed as inhibitors; 4.4% of 360,000 active; AID 504333, 2011; further: nearly all actives have a fitted effect of over 60% in size
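BAZ2B 50 nM plus b-H3(5-23)K14Ac 50 nM, PBS pH 7.4/0.01% Tween-20, 30 min RT; compound added (max 110 uM), 30 min RT; streptavidin donor/Ni-chelate acceptor beads 10 ug/mL final, 20 min dark; AlphaScreen read.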
HP1b chromo inh = HTS for Inhibitors of HP1-beta Chromodomain Interactions with Methylated Histone Tails; Chromobox protein homolog 1 (Homo sapiens), P83916; 0.56% of 390,000 active; AlphaScreen HP1-beta / biotin-H3K9me3 peptide binding; Potency, µM (titrated, usually from 114 µM), usual class: inhibitors; further: nearly all actives have a fitted effect of over 70% in size
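HP1-beta protein (50 nM final) preincubated 30 min at room temperature with biotinylated H3(1-18)K9me3 peptide (50 nM) in PBS pH 7.4, 0.01% Tween-20, then compound added for 30 min. AlphaScreen streptavidin donor/nickel chelate acceptor beads (10 ug/mL final), 30 min dark, luminescence read.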
L3MBTL1 block = qHTS Assay for the Inhibitors of L3MBTL1; Lethal(3)malignant brain tumor-like protein 1 (Homo sapiens), Q9Y468; AlphaScreen L3MBTL1–H3K9me1 peptide binding; Potency, µM (doses to about 57.1 µM), usual class: inhibitors; 0.66% of 230,000 active; further: nearly all actives have a fitted effect of over 60% in size
Target sequence (Q9Y468 whole entry, looked up): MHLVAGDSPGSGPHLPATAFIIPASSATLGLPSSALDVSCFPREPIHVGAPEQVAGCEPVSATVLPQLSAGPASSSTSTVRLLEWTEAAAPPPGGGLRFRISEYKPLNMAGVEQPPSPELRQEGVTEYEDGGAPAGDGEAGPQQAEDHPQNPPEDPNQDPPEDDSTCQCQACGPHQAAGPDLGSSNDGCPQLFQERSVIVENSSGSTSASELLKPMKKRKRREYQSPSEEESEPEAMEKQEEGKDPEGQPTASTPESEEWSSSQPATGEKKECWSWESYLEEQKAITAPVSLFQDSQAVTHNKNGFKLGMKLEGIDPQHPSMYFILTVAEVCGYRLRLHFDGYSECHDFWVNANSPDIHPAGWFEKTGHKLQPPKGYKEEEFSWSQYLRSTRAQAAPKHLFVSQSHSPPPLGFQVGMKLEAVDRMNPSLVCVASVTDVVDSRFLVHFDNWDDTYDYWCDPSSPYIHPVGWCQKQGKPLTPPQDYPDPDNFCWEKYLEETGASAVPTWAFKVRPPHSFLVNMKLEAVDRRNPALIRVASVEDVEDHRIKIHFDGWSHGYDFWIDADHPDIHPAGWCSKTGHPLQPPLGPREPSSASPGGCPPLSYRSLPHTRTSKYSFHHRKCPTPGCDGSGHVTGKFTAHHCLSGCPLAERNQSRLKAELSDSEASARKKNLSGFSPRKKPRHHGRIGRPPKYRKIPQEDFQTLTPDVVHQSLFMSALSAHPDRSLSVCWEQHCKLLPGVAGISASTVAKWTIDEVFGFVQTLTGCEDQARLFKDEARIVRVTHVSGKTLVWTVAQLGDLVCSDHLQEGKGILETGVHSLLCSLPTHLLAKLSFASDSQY
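First, the protein-peptide complex forms for 30 min at room temperature (L3MBTL1 50 nM, biotinylated H3K9me1 peptide 75 nM). Next, compounds are pin-transferred and incubated 30 min. Finally, AlphaScreen beads are added and read after 30 min.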
JMJD2A Tudor inh = qHTS Assay for Inhibitors of JMJD2A-Tudor Domain | 4.4% of 390,000 active | Potency, µM (series often up to 114 µM), usual class: inhibitors | AID 504339, 2011 | AlphaScreen JMJD2A-Tudor / H3K4me3 peptide binding; further: nearly all actives have a fitted effect of over 50% in size
G9a block = qHTS Assay for Inhibitors of Histone Lysine Methyltransferase G9a | G9a H3K9 monomethylation, AlphaScreen, 2 h | AID 504332, 2011 | Histone-lysine N-methyltransferase EHMT2 (Homo sapiens), Q96KQ7 | Potency, µM (series often up to 102 µM), hits mostly inhibitors | 8.8% of 350,000 active; further: nearly all actives have a fitted effect of over 75% in size
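G9a (20 nM) was preincubated 15 min with compound, then reacted 2 h at room temperature with 500 nM biotin-H3K9 peptide and 20 µM SAM. Monomethyl-H3K9 detected by AlphaScreen using anti-H3K9me1 antibody.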
GLS inhibitor = qHTS for Inhibitors of Glutaminase (GLS). AID 624170, 2012. 0.21% of 410,000 active. Potency, µM (highest dose often 45.5 µM), usual class: inhibitors. Glutaminase kidney isoform, mitochondrial (Homo sapiens), O94925. GLS enzymatic activity, qHTS titration
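Coupled fluorescence readout: glutamate oxidase/HRP/Amplex Red detect glutamate formed by hKGA from L-glutamine (1 mM solution added). Buffer 45 mM KH2PO4 pH 8.2, 0.02% Tween-20; reads at t0 and 30 min RT.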
Large screens that a line does not name were inactive. Only some compounds are listed: those with a hit (about 10% of all), similar ones and a draw of the others. The call rests on the fitted dose curve; in most records, active means well fitted curve in the direction sought with a large enough effect; inconclusive means small, poorly fitted or top-dose-only effect, or another doubt; inactive means no such curve, though single readings can be large; an effect the other way counts as inactive or inconclusive.

CC(/C=C1\SC(=S)N(c2ccc(C(=O)O)cc2)C1=O)=C\c1ccccc1	BAZ2B inh 22.4µM, HP1b chromo inh inconclusive, JMJD2A Tudor inh 44.7µM, G9a block 31.6µM, GLS inhibitor inconclusive (no result: L3MBTL1 block)
CCCCCC(=O)Nc1ccc(-c2csc(C)n2)cc1	none
C#CCOCCOCCOCCNc1nc(N2CCN(C(=O)C(Cc3cc4ccccc4[nH]3)n3cc(C(N)Cc4ccc(O)cc4)nn3)CC2)nc(N2CCN(C(=O)C(Cc3cc4ccccc4[nH]3)n3cc(C(N)Cc4ccc(O)cc4)nn3)CC2)n1 (stereo not given)	BAZ2B inh 11.2µM, L3MBTL1 block inconclusive, JMJD2A Tudor inh 8.91µM
COc1ccc2c(c1)c(=O)c(C(=O)c1ccccc1)cn2Cc1ccc(C)cc1	none
COc1cc(OC)c(NC(=O)C(CC(C)C)N2Cc3ccccc3C2=O)cc1Cl (stereo not given)	BAZ2B inh inconclusive, JMJD2A Tudor inh inconclusive, G9a block inconclusive (no result: L3MBTL1 block)
CCn1c(C)c(C2N3CC4(C)CN2CC(CC)(C3)C4=O)c2ccccc21 (stereo not given)	none (no result: L3MBTL1 block)
COc1ccc(CCNc2nc(-c3ccccn3)cs2)cc1OC	BAZ2B inh 22µM, JMJD2A Tudor inh inconclusive, G9a block inconclusive (no result: L3MBTL1 block)
COCCNC(=S)N(CCc1c(C)[nH]c2ccccc12)Cc1ccco1	BAZ2B inh inconclusive, G9a block 50µM
CCCCCCC(=O)Cc1cc(OC)c(OC)cc1C=C(C(=O)OCC)C(=O)OCC	G9a block 39.8µM (no result: HP1b chromo inh, JMJD2A Tudor inh, GLS inhibitor)
O=C(Nc1ccccc1Cl)C(Cl)C(=O)c1ccccc1 (stereo not given)	BAZ2B inh inconclusive, G9a block 39.8µM, GLS inhibitor inconclusive (no result: L3MBTL1 block)
Cc1cc(C)nc(NS(=O)(=O)c2ccc(NC(=O)c3nc(SC(C)C)ncc3Cl)cc2)n1	none (no result: L3MBTL1 block)
Cc1ccc(-c2nn[nH]n2)cc1Cl	BAZ2B inh 89µM, G9a block 50µM
CCc1nc(SCC(=O)NCc2ccco2)c2c(=O)n(C)c(=O)n(C)c2n1	G9a block inconclusive
CCOC(=O)/C(=N/Nc1ccc(C)cc1)S(=O)(=O)c1ccc(Cl)cc1	G9a block 14µM (no result: L3MBTL1 block)
O=C(CSc1nnc(C2CC2)n1-c1ccccc1)NCc1ccco1	G9a block 79.4µM (no result: L3MBTL1 block)
CC(C)c1ccc(NC(=O)CSC2=Nc3ccccc3C3=NC(CC(=O)NCc4ccc(F)cc4)C(=O)N23)cc1 (stereo not given)	JMJD2A Tudor inh inconclusive, GLS inhibitor inconclusive (no result: L3MBTL1 block)
Nc1c(C(=O)Nc2ccccc2)sc2nc(-c3cccnc3)ccc12	G9a block inconclusive (no result: HP1b chromo inh, L3MBTL1 block, JMJD2A Tudor inh, GLS inhibitor)
COc1ccccc1/C=C/C=N/n1c(-c2cc(-c3ccccc3)n[nH]2)n[nH]c1=S	JMJD2A Tudor inh inconclusive, G9a block inconclusive
COc1cc(CNCCc2c[nH]c3ccccc23)ccc1OCc1ccc(F)cc1	BAZ2B inh 50.1µM, HP1b chromo inh inconclusive, JMJD2A Tudor inh inconclusive, G9a block inconclusive (no result: L3MBTL1 block)
COc1ccc(-c2nc3cnc(N4CCN(C)CC4)nc3n(C)c2=O)cc1	none (no result: BAZ2B inh, HP1b chromo inh, L3MBTL1 block, JMJD2A Tudor inh, GLS inhibitor)
O=C(Nc1ccc(Cl)cc1Cl)N1CCN(c2ncccn2)CC1	none
CCn1cc(C(=O)NCc2ccccc2)c(=O)c2cc(S(=O)(=O)N3CCCCCC3)ccc21	none (no result: BAZ2B inh, L3MBTL1 block)
CCn1cc(C(=O)N2CCN(c3ccc(OC)cc3)CC2)c(=O)c2cc(S(=O)(=O)N(C)C3CCCCC3)ccc21	none (no result: BAZ2B inh, L3MBTL1 block)
COC(=O)c1[nH]c2ccccc2c1NC(=O)c1ccccc1F	none
CN1/C(=C\C(=O)C(F)F)C(C)(C)c2ccccc21	none
S=c1[nH]nc(-c2cc(-c3ccccc3)n[nH]2)n1/N=C/c1ccccc1	JMJD2A Tudor inh 56µM (no result: L3MBTL1 block)
O=S(=O)(c1ccc(F)cc1)N1CN(Cc2ccco2)c2nc3ccccc3nc21	BAZ2B inh inconclusive, JMJD2A Tudor inh inconclusive, G9a block 11µM (no result: L3MBTL1 block)
O=C(CN1CCOCCOCCN(CC(=O)Nc2ccccc2)CCOCC1)Nc1ccccc1	G9a block 32µM
COC(=O)c1cc2oc3ccccc3c2n1CC(=O)Nc1ccc(C)cc1Cl	none (no result: L3MBTL1 block)
CCOC(=O)c1cc(-c2ccccc2)n(-c2cccc(C(=O)N(CC)c3ccccc3)c2)c1C	BAZ2B inh 10µM, JMJD2A Tudor inh inconclusive, G9a block inconclusive (no result: L3MBTL1 block)
CC(C)CCNC(=O)c1ccc2nc(CCc3ccccc3)oc2c1	none (no result: L3MBTL1 block)
Cc1cc(C)c2cc(CN(CCO)Cc3nnnn3Cc3ccc(F)cc3)c(=O)[nH]c2c1	none (no result: L3MBTL1 block)

Assay outcomes (PubChem BioAssay)
